{
  "source": "PubChem BioAssay (Tox21)",
  "note": "Activity calls are given as the source filed them. The call rests on the fitted dose curve; in most records, active means well fitted activation curve with a large enough effect in the repeat runs; inconclusive means weak or mixed curves; inactive means flat fitted curve, though single readings scatter. On the % scale 0 is the no-effect control and ±100 the full control effect.",
  "data": [
    {"experiment": "A CellTox Green Cytotoxicity Assay to monitor cytotoxicity in HEK293 cells - 0 hour (AID 1224869); further: nearly all actives have a fitted effect of over 50% in size", "settings": "CellTox Green fluorescence; series mostly up to 76.8 µM", "text": "National Center for Advancing Translational Sciences [NCATS]\nNIH Chemical Genomics Center [NCGC]\nU.S. Environmental Protection Agency [EPA]\nNational Institutes of Environmental Health Sciences [NIEHS]\nNational Toxicology Program [NTP]\nCell-based models are critical for drug discovery. Determining the natural cytotoxic effects resulting from test compounds is an essential research activity. A CellTox Green Cytotoxicity Assay to monitor cytotoxicity in real time of continues cell culture during 40 hours of the compound treatment was used to screen Tox21 10K library compounds in Hek293 cells. CellTox Green Cytotoxicity Assay is a nonlytic, homogeneous, biofluorescent method to measure cytotoxicity in cell culture after experimental manipulation. The assay system uses a proprietary asymmetric cyanine dye that is excluded from viable cells but preferentially stains the dead cell's DNA. […] Viable cells produce no appreciable increases in fluorescence. Therefore, the fluorescence signal produced by the binding interaction with dead cell DNA is proportional to cytotoxicity.\nThe mixture of Hek293 cell suspension and reagents were dispensed at 600cells/6 ul/well in 1536-well tissue culture treated black solid bottom plates using a Multidrop dispenser. After the assay plates were incubated at a 37 C/5% CO2 incubator for 5 hours, 23 nL of compounds dissolved in DMSO, positive and negative controls was transferred to the assay plate by a pintool work station. The plates were incubated at 37 C for 40 hours. The fluorescence intensity were measured at 0h, 8h, 16h, 24h, 32h and 40h time points using ViewLux plate reader during compound treatment.", "values": [
      {"smiles": "CC(C#N)(CCC(=O)O)N=NC(C)(C#N)CCC(=O)O", "note": "(stereo not given)", "outcome": "inactive"},
      {"smiles": "CC(C)COC(=O)c1ccc(N)cc1", "outcome": "inactive"},
      {"smiles": "Nc1ccn([C@@H]2O[C@H](CO)[C@@H](O)C2(F)F)c(=O)n1", "outcome": "inactive"},
      {"smiles": "C[N+]12CCC(CC1)C(OC(=O)C(O)(c1ccccc1)c1ccccc1)C2", "note": "(stereo not given)", "outcome": "inactive"},
      {"smiles": "CCCCCC(=O)OCCc1ccccc1", "outcome": "inactive"},
      {"smiles": "CC/C=C\\CCOC(C)OCC", "note": "(stereo not given)", "outcome": "inactive"},
      {"smiles": "C=CCCC(=O)O", "outcome": "inactive"},
      {"smiles": "CCCCS(=O)(=O)N[C@@H](Cc1ccc(OCCCCC2CCNCC2)cc1)C(=O)O", "outcome": "inactive"},
      {"smiles": "[Ca+2]", "outcome": "inactive"},
      {"smiles": "O=C(O)c1cn(C2CC2)c2cc(N3CCNCC3)c(F)cc2c1=O", "outcome": "inactive"},
      {"smiles": "CCCCCCC1CCC(=O)O1", "note": "(stereo not given)", "outcome": "inactive"},
      {"smiles": "CCOC(=O)COc1cc(-n2ncc(C(F)(F)F)c(C)c2=O)c(F)cc1Cl", "outcome": "inactive"},
      {"smiles": "CC[N+](CC)(CC)CCOc1cccc(OCC[N+](CC)(CC)CC)c1OCC[N+](CC)(CC)CC", "outcome": "inactive"},
      {"smiles": "CC(=O)C1CCCCC1=O", "note": "(stereo not given)", "outcome": "inactive"},
      {"smiles": "CCNS(=O)(=O)c1ccc(C)cc1", "outcome": "inactive"},
      {"smiles": "CCC(=O)OCc1ccccc1", "outcome": "inactive"},
      {"smiles": "CC(=O)N[C@H]1[C@H]([C@H](O)[C@H](O)CO)OC(C(=O)O)=C[C@@H]1N=C(N)N", "outcome": "inactive"},
      {"smiles": "CCCC(C)C(=O)OCC", "note": "(stereo not given)", "outcome": "inactive"},
      {"smiles": "CCN1C=CN(C)C1C", "note": "(stereo not given)", "outcome": "inactive"},
      {"smiles": "C[N+](C)(C)CCCCCCCCCC[N+](C)(C)C", "outcome": "inactive"},
      {"smiles": "CC12CCC(C(=O)C1=O)C2(C)C", "note": "(stereo not given)", "outcome": "inactive"},
      {"smiles": "COc1cc(C(=O)NCc2ccc(OCCN(C)C)cc2)cc(OC)c1OC", "outcome": "inactive"},
      {"smiles": "CC[N+](CC)(CC(=O)Nc1c(C)cccc1C)Cc1ccccc1", "note": "(tested in a mixture with another compound)", "outcome": "inactive"},
      {"smiles": "Nc1ccccn1", "outcome": "inactive"},
      {"smiles": "CC1=NN(c2cccc(S(=O)(=O)O)c2)C(=O)C1", "outcome": "inactive"},
      {"smiles": "C[N+](C)(CCOc1ccccc1)Cc1cccs1", "outcome": "inactive"},
      {"smiles": "C[N+]1(C)CCCC(OC(=O)C(O)(c2ccccc2)c2ccccc2)C1", "note": "(stereo not given)", "outcome": "inactive"},
      {"smiles": "Cc1cc(C)c(N=Nc2c(O)c(S(=O)(=O)O)cc3cc(S(=O)(=O)O)ccc23)cc1C", "cytotoxicity": "0.859% [at 6.97 µM] (inactive)"},
      {"smiles": "CCO[Si](OCC)(OCC)c1ccccc1", "outcome": "inactive"},
      {"smiles": "C=CC(C)(CCC=C(C)C)OC(=O)CC", "note": "(stereo not given)", "outcome": "inactive"},
      {"smiles": "O=S(=O)(O)c1cccc2c(S(=O)(=O)O)cccc12", "outcome": "inactive"},
      {"smiles": "CCOCC(C)O", "note": "(stereo not given)", "outcome": "inactive"},
      {"smiles": "O=Cc1cccc(Br)c1", "outcome": "inactive"},
      {"smiles": "O=S(=O)(O)c1cc(O)c(O)c(S(=O)(=O)O)c1", "outcome": "inactive"},
      {"smiles": "CC(=O)OCC(=O)[C@@]1(O)[C@H](C)C[C@H]2[C@@H]3CCC4=CC(=O)C=C[C@]4(C)[C@@]3(F)[C@@H](O)C[C@@]21C", "outcome": "inactive"},
      {"smiles": "NC(=O)NC1N=C([O][Al])NC1=O", "note": "(stereo not given)", "outcome": "inactive"},
      {"smiles": "CCCCCCCCCCOc1cc2c(=O)c(C(=O)OCC)c[nH]c2cc1OCC", "cytotoxicity": "-0.138% [at 6.97 µM] (inactive)"},
      {"smiles": "C=C(C)C(=O)OCCOCCOCCOCCOC(=O)C(=C)C", "outcome": "inactive"},
      {"smiles": "CC(C)CC(C)(N)C#N", "note": "(stereo not given)", "outcome": "inactive"},
      {"smiles": "CC(=O)c1ccccc1[N+](=O)[O-]", "outcome": "inactive"}
    ]}
  ]
}
